# Test results published in article PMC4336329 (PLoS ONE, 2015).
# Screen size: about 310,000 compounds; about 2,200 (0.71%) showed an effect of 50% or more. The effect is printed as a negative number. The sample holds strong results, similar compounds and a random draw of the others, so the mix is not that of the screen.
# Molecular target: human ether-à-go-go-related gene (hERG) potassium channel (human, UniProt Q12809)
# Assay: primary screen, population patch clamp on CHO cells stably expressing hERG; higher = less effect of the substance
# human ether-à-go-go-related gene (hERG) potassium channel, sequence (Q12809 whole entry, looked up): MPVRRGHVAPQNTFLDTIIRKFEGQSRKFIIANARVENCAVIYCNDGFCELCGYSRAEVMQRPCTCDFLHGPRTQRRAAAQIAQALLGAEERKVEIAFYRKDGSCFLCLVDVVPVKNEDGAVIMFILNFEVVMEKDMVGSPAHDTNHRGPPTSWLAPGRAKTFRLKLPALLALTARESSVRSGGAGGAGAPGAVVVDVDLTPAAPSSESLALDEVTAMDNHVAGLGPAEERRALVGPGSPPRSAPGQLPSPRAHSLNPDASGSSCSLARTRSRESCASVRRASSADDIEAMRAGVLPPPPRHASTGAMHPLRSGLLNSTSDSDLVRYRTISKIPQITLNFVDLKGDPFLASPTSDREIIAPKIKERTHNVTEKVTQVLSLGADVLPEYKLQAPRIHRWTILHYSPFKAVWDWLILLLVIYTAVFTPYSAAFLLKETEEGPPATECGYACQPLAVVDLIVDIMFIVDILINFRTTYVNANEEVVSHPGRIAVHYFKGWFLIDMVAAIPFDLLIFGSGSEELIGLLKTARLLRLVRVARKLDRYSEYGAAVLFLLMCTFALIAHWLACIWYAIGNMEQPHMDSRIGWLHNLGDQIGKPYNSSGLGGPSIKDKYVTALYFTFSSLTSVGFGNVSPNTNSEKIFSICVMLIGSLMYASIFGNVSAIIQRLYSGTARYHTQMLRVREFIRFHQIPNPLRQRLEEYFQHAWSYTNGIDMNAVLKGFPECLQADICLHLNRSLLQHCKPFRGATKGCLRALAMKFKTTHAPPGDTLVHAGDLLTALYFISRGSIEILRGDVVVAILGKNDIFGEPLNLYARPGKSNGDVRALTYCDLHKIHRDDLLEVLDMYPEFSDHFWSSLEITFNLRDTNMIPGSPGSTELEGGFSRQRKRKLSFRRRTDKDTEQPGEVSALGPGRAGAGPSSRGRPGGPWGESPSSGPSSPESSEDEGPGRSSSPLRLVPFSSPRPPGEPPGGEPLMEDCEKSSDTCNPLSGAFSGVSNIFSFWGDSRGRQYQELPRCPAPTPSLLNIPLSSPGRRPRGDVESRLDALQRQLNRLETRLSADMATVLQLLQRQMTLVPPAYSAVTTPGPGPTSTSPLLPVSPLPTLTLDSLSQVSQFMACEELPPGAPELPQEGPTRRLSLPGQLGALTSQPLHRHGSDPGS
row,Structure (SMILES),"hERG current change (%, negative = inhibition) at 1uM [%]"
1,COCCCn1c(SCC(=O)Nc2ccc3c(c2)OCCO3)nnc1-c1ccoc1C,1.88
2,Cc1ccc(OCC(O)Cn2c(=N)n(CCN3CCOCC3)c3ccccc32)cc1.Cl (centres unmarked),-9.7
3,NC(=O)Nc1ccccc1C(=O)NCCc1ccccc1,9.22
4,CCOC(=O)c1oc2cc(OCC(N)=O)ccc2c(=O)c1-c1ccc(OC)c(OC)c1,15.2
5,O=C(CN1CCN(S(=O)(=O)N2CCCCCC2)CC1)Nc1ccc(F)cc1,-75.1
6,Fc1cccc(Cl)c1CSc1ccc2nnc(-c3ccccn3)n2n1,1.37
7,C/C(=N/NC(=O)CN1CCN(Cc2ccccc2)CC1)c1ccc([N+](=O)[O-])cc1,-72.9
8,CCN(CC)CCC(c1ccc2c(c1)OCO2)c1c(O)cc(OC)cc1OC (centres unmarked),-73.4
9,C[N+](C)(C)CCCCCCCCCC[N+](C)(C)C.[Br-],7.97
10,COc1ccc(N2CCN(C(C)C(=O)N(C)Cc3ccccc3)CC2)cc1 (centres unmarked),-10
11,Cn1c(=O)c2c(nc(N3CCOCC3)n2C)n(C)c1=O,-1.83
12,COc1cc2c(c(OC)c1OC)-c1c(cc3c(c1OC)OCO3)C[C@H](C)[C@@](C)(O)C2,17.5
13,Cc1cc(=O)n2nc(N3CCCC(C(=O)NCCC4=CCCCC4)C3)sc2n1 (centres unmarked),-4.44
14,Brc1ccccc1OCCCN1CCCCCC1.O=C(O)C(=O)O,-59.2
15,CCN(CC)c1ccc(CNc2nc3ccccc3n2CCN2CCCCC2)cc1,-18
16,CC1CCCC(N2CCN(C(=O)c3cccc(F)c3)CC2)C1.O=C(O)C(=O)O (centres unmarked),8.59
17,Cn1c(=O)n(C)c2cc(NS(C)(=O)=O)ccc21,8.26
18,O=C(O)C1CCCN1C(=O)NC1CCCCC1 (centres unmarked),17.1
19,O=C(c1nc2ccccn2c1CN1CCN(c2ccccc2O)CC1)N1CCCC1,26
20,COc1cccc(CNC(=O)CCC2CCCN(C/C=C/c3ccccc3OC)C2)c1 (centres unmarked),-34.5
21,Cc1cc(=O)n2c(n1)OC(CO)C2 (centres unmarked),12.1

row,Structure (SMILES),"hERG current change (%, negative = inhibition) at 1uM [%]"
1,COc1ccc(C(=O)N2CCN(C3CCCCC3)CC2)cc1OC.O=C(O)C(=O)O,-74.2
2,O=C(CC1SC(=Nc2ccc(OC(F)F)cc2)N(CCN2CCOCC2)C1=O)Nc1ccc(F)cc1F (centres unmarked),-80.4
3,O=C(CSc1ncn(-c2ccccc2)n1)N1CCc2ccccc21,1.39
4,Cc1ccc(S(=O)(=O)N(C)C)cc1NC(=O)COC(=O)C1CC1,17.3
5,N#Cc1c(NC(=O)CSc2nc3ccccc3s2)sc2c1CCCC2,9.38
6,Cc1ccccc1N1CCN(CCCN2C(=O)CC(=C(c3ccccc3)c3ccccc3)C2=O)CC1,3.79
7,COc1ccc(S(=O)(=O)Nc2ccc(NC(C)=O)cc2)cc1Cl,10.3
8,CCc1ccc(CN(C)C(=O)c2cc(COc3cccc(C(F)(F)F)c3)on2)nc1,6.84
9,O=C(NC1CCCCC1)N(C1=NCCCCC1)c1ccc(Br)cc1,13.1
10,COc1ccc(C(=O)Nc2cccc(-c3ccc4nncn4n3)c2)cc1,7.11
11,COc1ccc(C2C(C(=O)Nc3ccccc3OC)=C(C)Nc3nnnn32)c(OC)c1 (centres unmarked),7.88
12,OC(COc1ccc(F)cc1Cl)CN1CCc2ccccc2C1 (centres unmarked),-10.6
13,Br.N=c1n(CCN2CCOCC2)c2ccccc2n1Cc1ccccc1Br,-51.7
14,O=C(/C=C/c1ccc(Cl)cc1)N1CCN(c2ccc(Cl)cc2[N+](=O)[O-])CC1,-81.4
15,CCOC(=O)C1=C(c2ccccc2)NC(=O)N(C(C)=O)C1c1cccc([N+](=O)[O-])c1 (centres unmarked),10.2
16,CCn1cc(C(=O)NCCCN2CCCC(C)C2)c(=O)c2cc(S(=O)(=O)N3CCc4ccccc4C3)ccc21 (centres unmarked),-64.2
17,Cc1ccccc1OCC(O)CN1CCCCC1.Cl (centres unmarked),16.2
18,O=C1NC(=O)C(CCc2ccncc2)(C2CCCCC2)C(=O)N1,11.2
19,N=c1c(C(=O)NC2CCCC2)cc2c(=O)n3ccccc3nc2n1C1CCCC1,-89.1
20,CC(=O)Nc1ccc(N2CCC(C)CC2)c([N+](=O)[O-])c1,7.46
21,COc1ccc(NC(=O)CN2CCCCCC2)cc1OC,7.92

row,Structure (SMILES),"hERG current change (%, negative = inhibition) at 1uM [%]"
1,COc1ccc(C)cc1NC(=O)CN1CCN(C/C=C/c2ccccc2)CC1,-45.2
2,COc1ccc(-c2coc3c(CN4CCOCC4)c(O)ccc3c2=O)cc1,0.432
3,c1ccn2cc(-c3ccc4c(c3)OCCO4)nc2c1,4.22
4,O=C(CN1C(=O)CCC1=O)Nc1nc(-c2nc3ccccc3s2)cs1,-4.37
5,Nc1nc(SCC(=O)c2cccc([N+](=O)[O-])c2)n[nH]1,5.93
6,CCCCNC(=O)Cn1cnc2sc(C(=O)OCC)c(C)c2c1=O,8.3
7,CCN(CC)CCN1C(=O)Cn2c(C)c(C)c3cccc1c32.O=C(O)C(O)C(O)C(=O)O,-56.1
8,O=[N+]([O-])c1cccc(N(CC(O)CN2CCCCC2)S(=O)(=O)c2ccccc2)c1 (centres unmarked),-24.2
9,Cc1cc(NC(=O)Cc2ccccc2C)no1,10.2
10,Cc1nc2c(C(=O)N3CCCC3)cnn2c(C)c1Cc1c(F)cccc1Cl,-11.4
11,OC(CNCCNc1ncccc1C(F)(F)F)COc1ccc(F)cc1 (centres unmarked),-25.6
12,O=C(NCCCCC(NC(=O)c1ccc([N+](=O)[O-])cc1)C(=O)O)c1ccc([N+](=O)[O-])cc1 (centres unmarked),-6.29
13,COc1ccc(CCNC(=O)CN(C2CCCCC2)S(C)(=O)=O)cc1,4.21
14,COc1ccc(C(C)=O)cc1COC(=O)c1cnc(C)cn1,17.6
15,COc1ccc(N2CCC(CNS(=O)(=O)c3cccc(C(F)(F)F)c3)C2)cc1 (centres unmarked),4.38
16,Cc1ccc(N/C(N)=N/c2nc(C)cc(C)n2)cc1,-24.7
17,CCCCCN(C(=O)CCC(=O)OCc1ccccc1C)c1c(N)n(CCCC)c(=O)[nH]c1=O,7.65
18,CCOc1ccc(N2CC(C(=O)N3CCc4ccccc4C3)CC2=O)cc1 (centres unmarked),-67.1
19,COCCCNc1nc2c(-c3cccc(C)c3)nnn2c2ccc(Cl)cc12,13.3
20,CCN1C(=O)c2ccc(C(=O)NCc3ccco3)cc2C1=O,11
21,COc1cc(CN2CCN(c3ccccc3F)CC2)cc(OC)c1O,2.78

row,Structure (SMILES),"hERG current change (%, negative = inhibition) at 1uM [%]"
1,NNC(=O)c1nc(-c2ccccc2)n2c1CCCCC2,0.842
2,COc1ccc(NC(=S)N(CCCN2CCCC2)Cc2cccs2)cc1,-7.06
3,Cc1cc(C(=O)N(C)CC2CCCN(CCc3ccc(F)cc3)C2)c(C)o1 (centres unmarked),-71.6
4,CCOc1ccc(N/C(N)=N/c2nc(C)cc(C)n2)cc1,4.81
5,COC(=O)c1ccccc1NC(=O)CN1CCCCC1,32.9
6,CC(CCN1CCC(n2nccc2NC(=O)c2ccccc2Cl)CC1)c1ccccc1 (centres unmarked),-85.1
7,CC1CCCCN1C(=O)C(Cc1ccccc1)N1C(=O)C2CCCCC2C1=O (centres unmarked),10.7
8,CC(C(=O)Nc1cccc(S(=O)(=O)N2CCOCC2)c1)N1CCN(C/C=C/c2ccccc2)CC1 (centres unmarked),-32.5
9,CS(=O)(=O)O.c1ccc(-c2ccc3c(c2)c2c4n3CCN=C4CCC2)cc1,2.12
10,CC(=O)c1cccc(NC(=O)/C(=C/c2ccco2)NC(=O)c2ccco2)c1,10.1
11,CO/N=C/c1ccc(N2CCN(C(=O)c3ccc(F)cc3)CC2)c([N+](=O)[O-])c1,-78.1
12,COc1ccc(C(=O)c2c3ccc(C(F)(F)F)cc3[n+]([O-])n2CCCC(N)=O)cc1,-21.6
13,COc1ccc(C(=O)N/C(=C/c2cccs2)C(=O)NCCCn2ccnc2)cc1OC,0.585
14,CCOC(=O)C1CCN(C/C=C/c2ccccc2)CC1,4.64
15,CCN(C1CCCCC1)S(=O)(=O)CCNC(=O)c1ccccc1,2.25
16,O=[N+]([O-])c1ccc(N2CCN(c3ccccc3Cl)CC2)cn1,-10
17,c1ccc(Cn2c(CNc3nc4ccccc4n3CCN3CCCCC3)nc3ccccc32)cc1,-5.91
18,COc1cc2ccccc2cc1C(=O)N(CCN(C)C)c1nc2c(OC)ccc(OC)c2s1.Cl,14
19,CC(C)(C)c1ccc(C(=O)N2CCN(CCNC(=O)C(=O)NCc3ccccc3)CC2)cc1,-8.22
20,COc1ccc(C(=O)NC2CC2)cc1OC1CCN(Cc2ccc(F)cc2F)CC1,-75.1
